# pPAFAH inh: pPAFAH (human) enzyme inhibition; recombinant pPAFAH, FP-rhodamine probe fluorescence polarization; inhibition, % at 3.39 µM; 330,000 compounds, 1.5% hits;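 active = inhibition above the mean inhibition across the screen plus 3 SD, cut at about 25% in these data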;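 note: inhibitors block binding of the rhodamine activity-based probe so polarization drops; 0% = enzyme with DMSO and 100% = wells lacking pPAFAH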
# PAFAH2 inh: PAFAH2 (human) inhibition. 340,000 compounds, 0.99% hits. inhibition, % at 3.39 µM. recombinant PAFAH2, FP-rhodamine activity probe, fluorescence polarization. Q99487;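 active = inhibition above the mean over all tested compounds plus 3 SD, cut at about 30% in these data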;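 note: inhibitors block probe labeling of enzyme so polarization drops; 0% = enzyme with DMSO and 100% = wells lacking PAFAH2 protein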
# PAFAH1B2 inh: inhibitors of human PAFAH1B2; inhibition, % at 3.39 µM; 340,000 compounds, 1.2% hits; recombinant PAFAH1B2, FP-rhodamine activity probe, fluorescence polarization; AID 492953;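 active = inhibition above the mean of all tested compounds plus 3 SD, cut at about 24% in these data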;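 note: 0% = enzyme with DMSO and 100% = wells lacking PAFAH1B2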
# Target sequence (P68402 whole entry, looked up): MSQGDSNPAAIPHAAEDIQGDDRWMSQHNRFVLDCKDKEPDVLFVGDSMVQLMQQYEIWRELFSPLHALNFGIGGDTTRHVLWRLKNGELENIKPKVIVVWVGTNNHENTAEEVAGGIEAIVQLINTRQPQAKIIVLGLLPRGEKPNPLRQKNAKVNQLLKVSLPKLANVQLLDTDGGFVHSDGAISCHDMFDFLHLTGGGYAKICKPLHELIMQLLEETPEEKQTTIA
# PAFAH1B3 inh: PAFAH1B3 (human) inhibition. 340,000 compounds, 0.28% hits. recombinant PAFAH1B3, FP-rhodamine probe, fluorescence polarization. inhibition, % at 3.39 µM;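 active = inhibition above the screen-wide average of all tested compounds plus 3 SD, cut at about 25% in these data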;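 note: 0% = enzyme with DMSO only and 100% = wells lacking PAFAH1B3 protein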
# Target sequence (Q15102 whole entry, looked up): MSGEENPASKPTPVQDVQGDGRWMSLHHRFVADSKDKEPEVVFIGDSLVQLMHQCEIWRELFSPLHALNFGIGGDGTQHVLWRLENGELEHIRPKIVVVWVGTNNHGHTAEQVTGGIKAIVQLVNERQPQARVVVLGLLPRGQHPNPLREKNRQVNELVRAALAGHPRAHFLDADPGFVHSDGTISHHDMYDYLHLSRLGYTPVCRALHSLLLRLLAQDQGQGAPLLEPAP
# PP1 counter: blocks human PP1-alpha phosphatase, a PP5 counter-screen; inhibition, % at 6.7 µM; purified PP1alpha, OMFP fluorescence; AID 2235; P62136; 320,000 compounds, 0.9% hits;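 active = inhibition above the mean inhibition of all tested compounds plus 3 SD, computed separately for each screening campaign, cut at about 15% in these data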
# PP5 primary: inhibitors of human protein phosphatase 5 (PP5). 320,000 compounds, 0.18% hits. purified PP5c, OMFP substrate fluorescence. AID 1987. inhibition, % at 6.7 µM;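 active = inhibition above the campaign's mean inhibition across all tested compounds plus 3 SD, cut at about 9.5% in these data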;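 note: 0% = DMSO only and 100% = 100 µM cantharidin control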
# * hit, by the source's call; x = not tested or not shown. Only some compounds are listed: those with a hit (about 3.4% of all), similar ones and a draw of the others.
SMILES,pPAFAH inh,PAFAH2 inh,PAFAH1B2 inh,PAFAH1B3 inh,PP1 counter,PP5 primary
CCCOc1ccc(N2C(=O)CC(N(O)c3ccccc3)C2=O)cc1 (stereo not drawn),8,-2,8,-4,2,1
COC(=O)CCC(=O)OC1(C)C(=O)C=C2C=C(C3CC3)OC=C2C1=O (stereo not drawn),26*,x,x,x,4,3
O=C(O)Cc1ccc(O)cc1,2,5,2,8,-2,1
O=c1[nH]c2c(s1)C(c1ccccc1)C1C3CCC(C3)C1S2 (stereo not drawn),12,-1,41*,9,7,3
O=C1CSC(=S)N1/N=C/c1cc(Br)ccc1O,17,x,x,x,1,1
O=C(N/N=C/c1coc2ccccc2c1=O)c1ccncc1,x,-2,7,13,x,x
O=c1oc2cc(O)c(Cl)cc2c2ccccc12,5,0,-2,6,-2,-4
C=CCC[C@H](Cc1ccc(F)cc1)C(=O)O[C@H](CNC(=O)[C@@H](CC=C)CC(=O)N(CCO)Cc1ccccc1)c1ccccc1,19,6,27*,5,x,x
Cc1ccccc1-n1c(C)cc(/C=N/Nc2ccc([N+](=O)[O-])cn2)c1C,5,-2,0,2,1,1
O=C(CCn1nnc2ccccc21)Nc1nnc(Cc2ccccc2)s1,8,14,27*,8,4,2
O=C(OCC(=O)C12CC3CC(CC(C3)C1)C2)c1ccc(O)cc1,3,84*,26*,1,x,x
O=C(CCn1nc(-c2ccc(F)cc2)ccc1=O)NCc1ccccc1,-3,-1,4,12,0,-2
O=C1C2CCCCN2C(=O)N1CCCCN1CCN(c2cccc(Br)c2)CC1 (stereo not drawn),28*,-2,-1,7,-1,2
COC(=O)c1c(C)[nH]c(C(=O)COC(=O)CCNS(=O)(=O)c2cccc(C(F)(F)F)c2)c1C,33*,-1,-6,0,7,7
COC(=O)Cn1ncc2c3ccccc3n(Cc3ccccc3)c2c1=O,2,-6,2,-2,3,3
N/C(=N\OC(=O)c1ccc(F)cc1)c1ccccc1,2,5,4,6,-3,1
Cc1ccc(NC2c3ccccc3C(=O)N2CCN2CCOCC2)cc1 (stereo not drawn),4,12,6,0,0,0
Cc1cccc(N2CCN(S(=O)(=O)c3ccc4[nH]c(=O)ccc4c3)CC2)c1C,1,-5,-6,-4,16*,1
Nc1c(C(=O)c2ccccc2)sc(Nc2ccccc2)c1S(=O)(=O)c1ccccc1,20,8,1,2,9,5
S=c1[nH]nc(Cc2ccccc2)n1-c1cccc2ccccc12,4,2,28*,-6,-4,2
CCC1=NN2C(=N)/C(=C/c3cc(C)n(Cc4ccccc4)c3C)C(=O)N=C2S1,18,-6,15,1,16*,2
O=C(CSc1ncnc2ccccc12)Nc1cc(S(=O)(=O)N2CCCCC2)ccc1Cl,15,0,2,-4,16*,2
CC(C)(C)OC(=O)N1CCC[C@H]1C(=O)Nc1ccc(Br)cc1,2,2,8,1,-1,2
COc1cc(NC(=O)CSc2ncnc3scc(-c4ccccc4)c23)c(C(=O)O)cc1OC,31*,29,5,9,-1,-2
COc1ccc(OC)c(CC(NC(C)=O)C(=O)NC2CCN(c3nc(OC)nc(OC)n3)CC2)c1 (stereo not drawn),3,-3,-2,-3,-1,-2
SMILES,pPAFAH inh,PAFAH2 inh,PAFAH1B2 inh,PAFAH1B3 inh,PP1 counter,PP5 primary
COc1ccc(NC(=O)CN(C)C(=O)Cc2c(C)nc3ccccc3c2C)cc1,27*,3,-1,1,-5,3
CC(C)CC(=O)Nc1cccc(-c2nc3ccccc3[nH]2)c1,1,-2,2,3,-1,1
Nc1nc(CN2CCN(c3ccccc3F)CC2)nc(N2CCCc3ccccc32)n1,6,3,1,1,1,0
Oc1ccc(-c2nc3ccc4ccccc4c3c3c2CCC3)cc1O,33*,-26,3,14,-2,1
CN(C)c1ccc(N=Cc2nc(-c3ccccc3)oc2OC(=O)c2ccccc2)cc1,-2,5,4,0,1,0
CCC(=O)Nc1ccc(N2CCOCC2)c(S(=O)(=O)Nc2ccc(OC)cc2)c1,2,-4,4,10,0,-2
O=C(COC(=O)CCSc1ccccc1)Nc1cc(F)ccc1F,9,-1,32*,8,5,0
CCCCc1cc(=O)oc2cc(OCC(=O)N3CCOCC3)ccc12,-1,4,3,-1,-2,-1
CNC(=O)c1c(NC(=O)CS(=O)(=O)c2ccc(Cl)cc2)sc(C)c1C,8,-1,6,8,-3,1
CS(=O)(=O)Nc1ccc(C(=O)Nc2ccccc2Sc2ccccc2)cc1,30*,-3,5,-1,2,0
COc1ccc(/C=N/Nc2cc(OC)ncn2)cc1,0,1,3,3,-3,6
COc1cccc(/C=N/NC(=O)c2cc3cc([N+](=O)[O-])ccc3s2)c1O,22,13,6,18,8,5
CCOC(=O)Cn1c(=O)oc2cc(S(=O)(=O)NCCc3ccc(C)cc3)ccc21,29*,-8,4,7,0,2
Brc1ccc(N=C/C=C/C=C/Nc2ccc(Br)cc2)cc1,5,5,7,3,0,1
COc1ccc(S(=O)(=O)Nc2ccc3c(c2)C(=O)N([C@@H](C)CO)C[C@H](C)[C@H](CN(C)S(=O)(=O)c2ccc(F)cc2)O3)cc1,17,6,39*,9,x,x
Cc1cccc(NS(=O)(=O)c2cccs2)n1,2,1,1,1,1,1
Nc1ccc(CSc2ccc(Cl)cc2)cc1,11,2,39*,6,1,1
CC(=O)Nc1cc2c3c(c1)CC(=O)N3CCC2,2,-4,2,5,-1,0
O=C(CN1CCCCCC1)Nc1ccc(F)c(F)c1,1,12,0,4,-2,-1
CCCc1cc(=O)[nH]c(SCc2ccc(F)cc2)n1,31*,2,11,6,4,0
N#Cc1c(-c2ccccc2)nc(SCC(=O)Nc2ccc(OC(F)(F)Cl)cc2)[nH]c1=O,-7,-4,79*,14,15,3
O=C(O)c1cccc(S(=O)(=O)Nc2ccc(O)c(Sc3nc4ccccc4s3)c2)c1,11,-5,13,-2,0,-2

# Screening results as filed in PubChem.
